Compound activity as filed in PubChem BioAssay.
Sfp PPTase inh: inhibitors of Bacillus subtilis Sfp phosphopantetheinyl transferase; AID 1490; Q9F4F7; Potency, µM, for inactives: largest response in the series, negative = inhibition, most hits filed as inhibitors; actives 3.5% (n = 310,000); Biochemical Sfp PPTase activity, qHTS;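 further: the enzyme is Sfp with the accession as filed and its product quenches rhodamine fluorescence; 0% = enzyme reaction without inhibitor and -100% = no enzyme wells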
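Sfp 15 nM + cpd, 15 min RT; start w/ rhodamine-CoA 5 uM, BHQ-2-YbbR 12.5 uM (final); 50 mM Hepes pH 7.6, 10 mM MgCl2, 0.01% NP-40, 0.01% BSA; read 525/598 nm at 0 and 30 min.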
HP1b chromo inh: HP1-beta chromodomain-methylated histone interaction inhibition; AID 540317; Potency, µM (doses to about 114 µM), inactives show at the highest dose activity change, negative = inhibition, most hits filed as inhibitors; P83916; actives 0.56% (n = 390,000); AlphaScreen HP1-beta / biotin-H3K9me3 peptide binding; further: nearly all actives have a fitted effect of over 70% in size
Target sequence (P83916 whole entry, looked up): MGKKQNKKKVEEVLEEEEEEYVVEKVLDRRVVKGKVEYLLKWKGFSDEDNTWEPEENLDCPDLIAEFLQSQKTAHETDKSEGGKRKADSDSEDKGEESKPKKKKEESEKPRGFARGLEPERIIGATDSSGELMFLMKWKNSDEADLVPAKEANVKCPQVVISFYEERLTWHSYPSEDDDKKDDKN
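Compound inhibition of the preformed complex between 50 nM HP1-beta and 50 nM biotinylated H3K9me3 peptide was read by AlphaScreen. Buffer was PBS pH 7.4 with 0.01% Tween-20. Incubations ran 30 min at room temperature, with 10 ug/mL donor/acceptor beads.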
BAZ2B inh: inhibitors of human BAZ2B bromodomain. AlphaScreen BAZ2B-H3K14Ac peptide displacement. Potency, µM (doses to about 114 µM), for the others: at the highest dose activity change, negative = inhibition, actives largely listed as inhibitors. actives 4.4% (n = 360,000); further: on the % scale 0 is the no-effect control and ±100 the full control effect; nearly all actives have a fitted effect of over 60% in size
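AlphaScreen displacement: compounds (up to 110uM) incubated 30 min at room temperature with a preformed 50 nM BAZ2B/50 nM biotinylated H3K14Ac peptide complex in PBS pH 7.4 with Tween-20. Donor and acceptor beads at 10 ug/mL final added, 20 min light-protected before reading.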
JMJD2A Tudor: inhibitors of human JMJD2A Tudor domain. actives 4.4% (n = 390,000). AlphaScreen JMJD2A-Tudor / H3K4me3 peptide binding. Potency, µM (doses to about 114 µM), for inactives: at the top dose activity change, negative = inhibition, most hits filed as inhibitors. AID 504339; further: on the % scale 0 is the no-effect control and ±100 the full control effect; nearly all actives have a fitted effect of over 50% in size
G9a inh: G9a (human) methyltransferase inhibition; Q96KQ7; G9a H3K9 monomethylation, AlphaScreen, 2 h; Potency, µM (top dose mostly 102 µM), for inactives: at the top dose activity, negative = inhibition, most hits filed as inhibitors; actives 8.8% (n = 350,000); further: on the % scale 0 is the no-effect control and ±100 the full control effect; nearly all actives have a fitted effect of over 75% in size
Target sequence (Q96KQ7 913-1193 limits assumed): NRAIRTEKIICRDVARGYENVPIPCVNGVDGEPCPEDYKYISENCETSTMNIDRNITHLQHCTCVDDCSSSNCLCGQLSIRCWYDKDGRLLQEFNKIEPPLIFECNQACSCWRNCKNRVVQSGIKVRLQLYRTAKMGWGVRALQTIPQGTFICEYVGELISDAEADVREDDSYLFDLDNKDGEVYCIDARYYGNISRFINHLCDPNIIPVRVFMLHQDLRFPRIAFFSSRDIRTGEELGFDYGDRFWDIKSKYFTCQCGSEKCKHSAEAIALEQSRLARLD
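Readings reflect AlphaScreen signal from monomethyl-H3K9 antibody detection. HMT at 20 nM; substrate b-H3K9 500 nM; cofactor SAM 20 uM; 2 h RT reaction; compounds tested as titrations in qHTS with 15 min preincubation.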
Starred values were filed as active, the others as inactive; ? = inconclusive; nt = no result given; [ ] = dose if it differs, or a comment. Compounds with a hit are over-represented: about 12% of the library has one in this group of screens. The call rests on the fitted dose curve; in most records, active means well fitted curve in the direction sought with a large enough effect; inconclusive means small, poorly fitted or top-dose-only effect, or another doubt; inactive means no such curve, though single readings can be large; an effect the other way counts as inactive or inconclusive. Potency means the concentration at half of the fitted maximal effect.

SMILES | Sfp PPTase inh | HP1b chromo inh | BAZ2B inh | JMJD2A Tudor | G9a inh
C=CCc1cc(Cl)ccc1OCCNCCN1CCOCC1 | ? | ? | 31.6µM* | 7.94µM* | 10µM*
CC(C)c1cc(-c2nc(-c3ccc(Br)cc3)no2)n[nH]1 | nt | 42.7% | -1.0% | -0.3% | 7.2%[59 µM]
CC(C)c1cccc(C(C)C)c1OCCCCN1CCCC1 | 15.0% | 14.4% | 6.9% | -25.8% | ?
Nc1ncnc(Sc2ccc(Cl)cc2)c1[N+](=O)[O-] | 0.0% | 23.7% | 10.0% | -7.0% | 21.0%[59 µM]
CC(=O)Nc1sc(NC(=O)c2ccccc2)nc1-c1cccs1 | 0.0% | 27.3% | 9.7% | -9.3% | 5.3%
CC1(C)CC(=O)C(N=Nc2ccc(-c3ccccc3)cc2)=C(O)C1 | 24.5% | 10.4% | -18.0% | ? | -11.8%
COC(=O)CSc1ncnc2c1sc1nc(-c3ccco3)c3c(c12)CC(C)(C)OC3 | 11.2µM* | nt | 50.1µM* | nt | ?
CCOc1ccc(NC(=O)CSc2ncc(-c3ccc(F)cc3)n2Cc2ccco2)cc1 | 17.5% | -17.7% | 8.91µM* | -17.6%[11.4 µM] | ?
COc1cccc([C@@H]2Oc3ccc(OC)cc3/C(=N/O[C@@H](C)CN3CCCc4nc(C)c(C)cc43)[C@@H]2O)c1 | 7.2% | nt | nt | nt | nt
CC(C)N1CCc2c(sc(NC(=O)c3nc4ccccc4s3)c2C(N)=O)C1 | -26.5% | -1.5% | -36.4% | ? | 44.7µM*
Cc1cccc(CCNC(=O)CC2C(=O)NCCN2CC2CCCCC2)n1 (stereo not given) | 12.0% | 41.3% | -0.1% | 2.7% | ?
Cc1ccc(NCC(=O)N/N=C/c2cccn2C)cc1 | 4.6% | -25.8% | 39.8µM* | ? | nt
COCCn1cnnc1SCC(=O)Nc1sc2c(c1C#N)CCC2 | nt | 10.2% | -4.2% | -21.3% | 13.8%[2.33 µM]
O=C(N/C(=C\c1cccnc1)c1nc2ccccc2[nH]1)c1cccc(Br)c1 | 18.9% | 7.4% | -1.8% | -28.2% | -0.4%[59 µM]
COc1ccc(OCCN(C)Cc2ccccc2)cc1 | 1.3% | 10.5% | 4.1% | -26.5% | ?
CCCCn1c(SCC(=O)N2CCC(C)CC2)nc2cc(S(N)(=O)=O)ccc21 | ? | 7.6% | -35.8% | -14.1% | 7.94µM*
O=C(Nc1cccnc1)c1ccccc1O | 16.3% | 36.9% | -30.1% | -8.1% | 5.9%[59 µM]
CCOc1ccccc1Nc1ccnc2cc(Cl)ccc12 | 0.2% | 89.6% | 4.8% | 16.2% | 3.9%
CN1CCN(C(=S)Nc2ccc([N+](=O)[O-])cc2)CC1 | 89.1µM* | 18.8% | ? | -19.9% | -11.0%[0.0925 µM]
O=C(CCCc1nc2ccccc2s1)NCc1ccccc1 | 8.6% | 28.5% | -5.7% | -8.1% | 16.2%[59 µM]
CCOC(=O)c1cc(C#N)c(SCC(=O)OC)[nH]c1=O | 50.1µM* | 31.0% | -9.0% | -5.6% | nt
CC1CCN(CCCCOc2ccccc2Br)CC1 | 50.1µM* | -17.5% | ? | 15.8µM* | 10µM*
O=C(NN1C(=O)/C(=C/c2ccc(O)c(O)c2)SC1=S)c1ccccc1 | -26.4% | ? | 5.62µM* | 12.6µM* | 6.31µM*
CCN1CCN(C(=O)c2ccc3c(c2)N(Cc2cc(C)ccc2C)C(=O)c2ccccc2S3=O)CC1 (stereo not given) | nt | 10.8% | ? | -17.5% | -45.2%[59 µM]
Cc1ccccc1NC(=S)NNC(=O)c1cccnc1 | -8.4% | -2.9% | -1.5% | 22.4µM* | 1.78µM*
COc1ccc(-c2nc(-c3ccc4c(c3)OCO4)[nH]c2-c2ccc(OC)cc2)cc1 | 15.4% | ? | 17.8µM* | 12.6µM* | -47.1%[59 µM]
CC1(C)CC(=O)C2=C(C1)N(Cc1ccccc1)C(=O)C2(NC(=O)C(C)(C)C)C(F)(F)F (stereo not given) | 19.1% | 13.5% | -6.2% | ? | 0.4%
COc1cc(/C=N/N2CCN(C3c4ccccc4-c4ccccc43)CC2)ccc1O | 10.4% | 21.3% | 35.5µM* | 56.2µM* | ?
CCN(CC)CCN(C(=O)C1=COCCO1)c1nc2c(OC)ccc(OC)c2s1 | -12.9% | 17.4% | -20.5% | -17.4% | 44.7µM*
COC(=O)N1[C@H](C)C=C[C@]1(Cc1ccccc1)C(=O)NCc1ccc(C)o1 | 44.7µM* | nt | nt | nt | nt
